Our source for the outcome and AC50 values is PubChem BioAssay (EPA / NIEHS).

Molecules are shown by their SMILES. Results filed as inconclusive are left out. Where a structure was tested more than once in an assay, its records may differ in their call. Activity calls are given as the source filed them. How the source made its calls: active means hit-call score of the fitted dose curve at least 0.9, where 1 is the maximum; inconclusive means response in the unintended direction; inactive means score below 0.9.

A short description of the assay: Tanguay_ZF_120hpf_EYE_legacy: (Legacy) Oregon State University Tanguay Lab 120 Hour Post-fertilization zebrafish Assay for Eye Malformation (AID 2283636).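 Further: binary presence or absence of eye malformation scored by brightfield in 120 hpf larvae.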 As to the method: Tanguay_ZF_120hpf_legacy is a whole embryo, multiplexed endpoint assay using zebrafish larvae exposed for 120 hours post fertilization on a 96-well plate.Tanguay_ZF_120hpf_EYE_legacy is one of one assay component(s) measured or calculated from the Tanguay_ZF_120hpf_legacy assay. It is designed to make measurements of zebrafish development as detected with brightfield microscopy of developing zebrafish embryos.Data from the assay component Tanguay_ZF_120hpf_EYE_legacy was analyzed into 1 assay endpoints. This assay endpoint, Tanguay_ZF_120hpf_EYE_legacy, was analyzed in the positive analysis fitting direction relative to DMSO as the negative control and baseline of activity. Using a type of morphology reporter, gain-of-signal activity can be used to understand changes in developmentals as they relate to the whole embryo. To generalize the intended target to other relatable targets, this assay endpoint is annotated to the zebrafish development intended target family, where the subfamily is embryonic eye development.
Zebrafish husbandry: Tropical 5D wild-type adult zebrafish were housed in at an approximate density of 1000 per 100 gallon tank at the Sinnhuber Aquatic Research Laboratory, Oregon State University, Corvallis, OR. Each tank was kept at standard laboratory conditions of 28C on a 14-h light/10-h dark photoperiod in fish water consisting of reverse osmosis water supplemented with a commercially available salt (Instant Ocean). Spawning funnels were placed into the tanks the night prior, and embryos were collected and staged. To increase bioavailability, the chorion was enzymatically removed using pronase (63.6mg/ml, >/= 3.5U/mg, Sigma-Aldrich: P5147) at 4 hours post fertilization (hpf) using a custom automated dechorionator.Chemical exposures: Six hpf dechorionated embryos were placed 1 embryo per well in a 96-well plate prefilled with 90 ul of EM using automated embryo placement systems (AEPS). Ten microliters of each row of dilution plate 2 was added to 2 exposure plates. The final DMSO concentration used was 0.64% (vol/vol). Thirty-two embryos were also exposed to 5uM trimethyltin chloride (positive control). Plates were sealed to prevent evaporation and foil covered to reduce light exposure and kept in a 28C incubator. Embryos were statically exposed until 120 hpf. At 24 hpf, embryos were assessed for photomotor response using a custom photomotor response analysis tool (PRAT) and for developmental toxicity endpoints (MO24: mortality at 24 hpf, DP: developmental progression, SM: spontaneous movement, and NC: notochord distortion). At 120 hpf, locomotor activity was measured using Viewpoint Zebralab and assessed for 18 endpoints. Zebrafish acquisition and analysis program (ZAAP), a custom program designed to inventory, acquire, and manage zebrafish data, was used to collect developmental endpoints as either present or absent (i.e., binary responses were recorded). If mortality occurred for an embryo (at either 24 or 120 hpf), the non-mortality endpoints were not measured.
On to `C=CC(=O)OCCCCCC(C)C`, for which the result was inactive.

With `CC(=O)[O][Hg][c]1ccccc1`, the call was inactive. With `Cc1ccccc1N`, the result was inactive.

As to `COc1cc(-c2ccc(N)c(OC)c2)ccc1N`, the AC50 was 57 µM (active) and the outcome was inactive.

For the molecule `O=C(O)C(F)(F)C(F)(F)C(F)(F)C(F)(F)C(F)(F)C(F)(F)F`, the molecule was classed as inactive.

For `NC(=O)O`, the molecule was classed as inactive. Consider `O=C(O)C(F)(F)C(F)(F)C(F)(F)C(F)(F)C(F)(F)C(F)(F)C(F)(F)C(F)(F)C(F)(F)C(F)(F)F`, for which the molecule was called inactive. Take `CCC(=O)C(CC(C)N(C)C)(c1ccccc1)c1ccccc1` (stereo not given): the molecule was called inactive. With `C[C@@H]1C[C@@H]([C@H](O)CC2CC(=O)NC(=O)C2)C(=O)[C@@H](C)C1`, the molecule was classed as inactive. On to `CC(C)(OO)c1ccccc1`, for which the molecule was classed as inactive. With `O=c1[nH]c(=O)[nH]c(=O)[nH]1`, the molecule was classed as inactive.

In the case of `O=[N+]([O-])c1ccc(O)c([N+](=O)[O-])c1`, the result was inactive. For the molecule `CC(C)(C)CC(C)(C)c1ccc(O)cc1`, the result was inactive. For the molecule `CC(C)(c1ccccc1)c1ccc(O)c(C(C)(C)c2ccccc2)c1`, the result was inactive. As for `CCN1CCC2(CC1)COc1cc3c(cc12)N(C(=O)c1ccc(-c2ccc(-c4nnc(C)o4)cc2C)cc1)CC3`, the result was inactive. Take `C=C(C)C(=O)[O][Sn]([CH2]CCC)([CH2]CCC)[CH2]CCC`: the molecule was classed as inactive.

Turning to `O=C1C2(Cl)C3(Cl)C4(Cl)C(Cl)(Cl)C5(Cl)C3(Cl)C1(Cl)C5(Cl)C24Cl` (stereo not given), the AC50 is 79.7 µM (active).

Turning to `O=C(Nc1ccc2[nH]ccc2c1)c1cc2cc(F)ccc2n1Cc1cccc(F)c1`, the molecule was called inactive. Take `CCOP(=S)(OCC)Oc1nc(Cl)c(Cl)cc1Cl`: the molecule was classed as inactive.

Take `CN(C)N=O`: the molecule was called inactive. As to `ClC1(Cl)C2(Cl)C3(Cl)C4(Cl)C(Cl)(Cl)C5(Cl)C3(Cl)C1(Cl)C5(Cl)C24Cl` (stereo not given), the result was inactive.

With `CCCCCCCCc1ccc(O)cc1`, the call was inactive. With `CCC(C)(C)c1ccc(O)c(C(C)(C)CC)c1`, the molecule was classed as inactive.

`C[C@]12CCC(=O)C[C@@H]1CC[C@@H]1[C@@H]2CC[C@]2(C)[C@@H](O)CC[C@@H]12`: the result was inactive. For the molecule `CC(C)(C)c1cc(O)ccc1O`, the outcome was inactive. Take `CC12CC1(C)C(=O)N(c1cc(Cl)cc(Cl)c1)C2=O` (stereo not given): the molecule was classed as inactive.

With `O=C(O)C(Cl)(Cl)Cl`, the call was inactive.

As for `CCOP(=S)(OCC)SCSP(=S)(OCC)OCC`, the result was inactive. On to `Cn1sc(Cl)cc1=O`, for which the result was inactive.

What is called AC50 is the concentration giving half of the maximal activity seen.
